Test results: PubChem BioAssay AID1259418 (Broad Institute, 2018)
Hit rate of the full screen: of about 3,400 compounds, about 840 (25%) were called active. Another 11% or so got no clear call; they are omitted. These entries were drawn from the full list. Potency and affinity values are given separately. A number with no mark means an inactive call.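 The calls were made as follows: active = fitted half-maximal concentration of signal decrease at or below twice the sample's top tested concentration; inconclusive = flat curve between -70 and -30 percent, or poor fit; inactive = flat within 30 percent, signal rise, or potency above limit.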

Test: T. gondii growth inhibition with IFN-gamma, dose response, cell-based, ME49Luc, HeLa, luciferase, 72 h (AID 1259418)
Details: T. gondii ME49Luc in IFN-y HeLa, active compounds read low, -100% = high-dose IFN-γ control wells; at 19.5 µM unless noted

**Q.** With O=C(c1ccco1)N1CCC2(CC1)Nc1cc(F)ccc1-n1cccc12 as the compound, how does the max activity read?
**A.** 7.86% [at 0.16 µM]

**Q.** With O=C(c1ccco1)N1CCN(c2nc(-c3ccc(Cl)cc3)nc3ccccc23)CC1 as the compound, how does the max activity read?
**A.** 16.5% [at 0.35 µM]

**Q.** For Cc1ccc2c(c1C)-n1cccc1C1(CCN(C(=O)c3ccc(Cl)cc3)CC1)N2, which max activity is on record?
**A.** -11.9% [at 0.16 µM]

**Q.** For O=C(CC1Nc2c3ccccc3nc(=S)n2C1=O)NCCC1=CCCCC1 (stereo unspecified), which max activity is on record?
**A.** 25.3% [at 0.68 µM]

**Q.** Which max activity does the source give for CC(C)(C)c1ccc(CSC2=Nc3ccccc3C3=NC(CCC(=O)NCc4ccco4)C(=O)N23)cc1 (stereo unspecified) here?
**A.** 15.7% [at 0.16 µM]

**Q.** For Cc1ccc(CSC2=Nc3ccccc3C3=NC(CCC(=O)NCc4ccco4)C(=O)N23)cc1 (stereo unspecified), which max activity is on record?
**A.** 39.1%

**Q.** Which max activity does the source give for Cc1ccc(CSC2=Nc3ccccc3C3=NC(CC(=O)NCc4ccco4)C(=O)N23)cc1 (stereo unspecified) here?
**A.** 10.3% [at 0.35 µM]

**Q.** Which max activity does the source give for O=C(CC1N=C2c3ccccc3N=C(SCc3ccccc3F)N2C1=O)NCc1ccco1 (stereo unspecified) here?
**A.** -17.8%

**Q.** With Cc1nc(OCC(=O)Nc2cccc(Cl)c2)c2ccccc2n1 as the compound, how does the max activity read?
**A.** -6.84% [at 0.35 µM]

**Q.** For Cc1ccc(C)c(-c2coc(-c3ccc(NC(=O)C(C)(C)C)cc3)n2)c1, which max activity is on record?
**A.** 13.3% [at 0.16 µM]

**Q.** Which max activity does the source give for COCCN1CCN(S(=O)(=O)c2ccccc2)Cc2cccnc21 here?
**A.** 18.1%

**Q.** With CCOC(=O)c1ccccc1NC(=O)COc1nc(C)nc2ccccc12 as the compound, how does the max activity read?
**A.** 26.7% [at 10 µM]

**Q.** For COC(=O)c1ccc(Cl)cc1NC(=O)COc1nc(C)nc2ccccc12, which max activity is on record?
**A.** 29% [at 0.16 µM]

**Q.** Which max activity does the source give for CCc1cccc(C)c1NC(=O)COc1nc(C)nc2ccccc12 here?
**A.** 13.2% [at 0.68 µM]

**Q.** For COc1ccc(C)cc1NC(=O)COc1nc(C)nc2ccccc12, which max activity is on record?
**A.** 17.5% [at 0.68 µM]

**Q.** With Cc1nc(OCC(=O)Nc2cccc(Br)c2)c2ccccc2n1 as the compound, how does the max activity read?
**A.** 18% [at 0.35 µM]

**Q.** For Cc1cc(C)c(NC(=O)COc2nc(C)nc3ccccc23)c(C)c1, which max activity is on record?
**A.** -16.7% [at 0.68 µM]

**Q.** For Cc1cc(C)cc(NC(=O)COc2nc(C)nc3ccccc23)c1, which max activity is on record?
**A.** -16.7% [at 5 µM]

**Q.** With COc1ccc(OC)c(NC(=O)COc2nc(C)nc3ccccc23)c1 as the compound, how does the max activity read?
**A.** 27.6% [at 2.6 µM]

**Q.** With CCOc1cccc(CC(=O)N2CCC3(CC2)Nc2cc(F)ccc2-n2cccc23)c1OCC as the compound, how does the max activity read?
**A.** 11.6% [at 0.35 µM]

**Q.** With O=C(NCCc1csc(-c2ccccc2)n1)[C@H]1CSCN1C(=O)Cc1ccc(F)cc1 as the compound, how does the max activity read?
**A.** 10.7% [at 10 µM]

**Q.** For Cc1ccc(C)c(-c2coc(-c3ccc(NC(=O)NCc4ccc(F)cc4)cc3)n2)c1, which max activity is on record?
**A.** -8.97% [at 1.35 µM]

**Q.** Which max activity does the source give for CCOc1ccc(C(=O)N2CCC3(CC2)Nc2ccc(C)c(C)c2-n2cccc23)cc1 here?
**A.** -13.2%

**Q.** For Cc1cccc(C(=O)Nc2c(C(=O)NCc3ccccn3)[nH]c3ccccc23)c1, which max activity is on record?
**A.** 17.8% [at 2.6 µM]

**Q.** For CN(C)CCN1CCC2(CCCN(C(=O)C3CCOC3)C2)C1=O (stereo unspecified), which max activity is on record?
**A.** 39.4%

**Q.** For Cc1cccc(-c2nc(Cn3nnc(-c4nc(-c5ccccc5C)no4)c3C)c(C)o2)c1, which max activity is on record?
**A.** 5.08% [at 0.35 µM]

**Q.** For O=C(Nc1ccc(-c2nc(-c3cccc(Br)c3)co2)cc1)c1ccco1, which max activity is on record?
**A.** 21.7%

**Q.** Which max activity does the source give for O=C(NCCc1csc(-c2ccccc2)n1)[C@H]1CCCN1C(=O)COc1ccccc1 here?
**A.** -18.8%

**Q.** Which max activity does the source give for Cc1nc(OCC(=O)Nc2ccccc2)c2ccccc2n1 here?
**A.** 12.4% [at 0.16 µM]

**Q.** With Cc1nc(OCC(=O)Nc2ccc(F)cc2F)c2ccccc2n1 as the compound, how does the max activity read?
**A.** -20.9% [at 1.35 µM]

**Q.** For Cc1nc(OCC(=O)Nc2ccc3c(c2)OCO3)c2ccccc2n1, which max activity is on record?
**A.** 12.1% [at 5 µM]

**Q.** With CCc1nc(OCC(=O)NCc2ccc3c(c2)OCO3)c2ccccc2n1 as the compound, how does the max activity read?
**A.** 11.9% [at 0.35 µM]

**Q.** Which max activity does the source give for COc1cc(NC(=O)COc2nc(C)nc3ccccc23)cc(OC)c1 here?
**A.** -12.3% [at 0.35 µM]

**Q.** For COc1ccc(NC(=O)COc2nc(C)nc3ccccc23)cc1, which max activity is on record?
**A.** 19.3% [at 0.68 µM]

**Q.** With Cc1nc(OCC(=O)Nc2ccc(Cl)cc2F)c2ccccc2n1 as the compound, how does the max activity read?
**A.** -13% [at 0.16 µM]

**Q.** With Cc1nc(OCC(=O)Nc2ccc(F)cc2)c2ccccc2n1 as the compound, how does the max activity read?
**A.** 17.7% [at 10 µM]

**Q.** Which max activity does the source give for O=C(Cc1ccc(F)cc1)N1CCC2(CC1)Nc1cc(F)ccc1-n1cccc12 here?
**A.** 16% [at 0.16 µM]

**Q.** With O=C(NCc1ccccc1)Nc1ccc(-c2nc(-c3ccccc3)co2)cc1 as the compound, how does the max activity read?
**A.** 42.6%

**Q.** For CCc1cc(C2CCCN2C(=O)Cn2nc(C(F)(F)F)c3c2CCCC3)on1 (stereo unspecified), which max activity is on record?
**A.** 14.3% [at 0.16 µM]

**Q.** Which max activity does the source give for CC(C)c1cc(C2CCCN2C(=O)Cn2nc(C(F)(F)F)c3c2CCCC3)no1 (stereo unspecified) here?
**A.** 6.95% [at 0.16 µM]

**Q.** For CCCc1cc(C2CCCN2C(=O)Cn2nc(C(F)(F)F)cc2C)no1 (stereo unspecified), which max activity is on record?
**A.** 9.64% [at 1.35 µM]

**Q.** For Cc1cc(C2CCCN2C(=O)Cn2nc(C(F)(F)F)c3c2CCCC3)on1 (stereo unspecified), which max activity is on record?
**A.** -9.58% [at 0.16 µM]

**Q.** For Cc1cc(C2CCCN2C(=O)Cn2nc(C(F)(F)F)cc2C)no1 (stereo unspecified), which max activity is on record?
**A.** 11.8% [at 2.6 µM]

**Q.** For CC(C)c1cc(C2CCCN2C(=O)Cn2nc(C(F)(F)F)c3c2CCCC3)on1 (stereo unspecified), which max activity is on record?
**A.** 9.58% [at 2.6 µM]

**Q.** For COCCCNC(=O)Cn1c(=O)c(S(=O)(=O)c2ccccc2)cc2ccccc21, which max activity is on record?
**A.** -8.44% [at 0.35 µM]

**Q.** For Cc1ccc(-c2nc3c(s2)CN(S(=O)(=O)c2ccc(Cl)cc2)CC3)cc1, which max activity is on record?
**A.** 6.55% [at 10 µM]

**Q.** For COc1cccc(CC(=O)N2CCC3(CC2)Nc2cc(OC)ccc2-n2cccc23)c1, which max activity is on record?
**A.** 12.8% [at 0.35 µM]

**Q.** Which max activity does the source give for COc1ccc(CCNc2nc(SCc3cc(=O)n4cc(Cl)ccc4n3)nc3ccccc23)cc1OC here?
**A.** 12.8%

**Q.** Which max activity does the source give for Cc1ccc(Cn2c(CN3CCC(C(=O)NCc4cccnc4)CC3)cc3ccccc32)cc1 here?
**A.** 16.6% [at 2.6 µM]

**Q.** With CN1C[C@H]2CN(Cc3ccc4c(c3)OCO4)CCC[C@@]2(C(=O)O)C1 as the compound, how does the max activity read?
**A.** 12.4%

**Q.** With COc1cccc(C(=O)N2CCC3(CC2)Nc2ccc(Cl)cc2-n2cccc23)c1 as the compound, how does the max activity read?
**A.** 7.04% [at 10 µM]

**Q.** Which max activity does the source give for Cc1cccc(OCC(=O)N2CCC(C(=O)NCCc3csc(-c4ccccc4)n3)CC2)c1 here?
**A.** 9.91%

**Q.** Which max activity does the source give for CCc1cnc(N2CCc3cc(C(=O)NCC4CC4)c(N(C)C)nc3CC2)nc1 here?
**A.** -14.2% [at 2.6 µM]

**Q.** Which max activity does the source give for CN(C)C(=O)c1cc2c(nc1NCC1CC1)CCN(Cc1ccccn1)CC2 here?
**A.** 32.5%

**Q.** With COc1ccc(C(=O)N2CCC3(CC2)Nc2ccc(Cl)cc2-n2cccc23)cc1OC as the compound, how does the max activity read?
**A.** 9.68% [at 0.68 µM]

**Q.** For O=C(Nc1ccc(-c2nc(-c3ccccc3)co2)cc1)C1CCCCC1, which max activity is on record?
**A.** 11.6% [at 10 µM]

**Q.** With CCc1ccc(-c2noc(-c3nnn(Cc4nc(-c5ccccc5OC)oc4C)c3C)n2)cc1 as the compound, how does the max activity read?
**A.** 11.7% [at 1.35 µM]

**Q.** For Cc1cccc(OCC(=O)N2CCC[C@@H]2C(=O)NCCc2csc(-c3ccccc3)n2)c1, which max activity is on record?
**A.** 9.84% [at 2.6 µM]

**Q.** For COCC(=O)N1CC(=O)N2[C@H](CO)[C@H](c3ccc(C#CC4CC4)cc3)[C@@H]2C1, which max activity is on record?
**A.** 43.4%

**Q.** For O=C(Cc1cccnc1)N1CC(=O)N2[C@@H](CO)[C@H](c3ccc(C#CC4CCCCC4)cc3)[C@@H]2C1, which max activity is on record?
**A.** 14.3% [at 10 µM]

**Q.** With COCC(=O)N1CC(=O)N2[C@H](CO)[C@@H](c3ccc(C#CC4CC4)cc3)[C@@H]2C1 as the compound, how does the max activity read?
**A.** 39.9%

**Q.** For Cc1ccc(-c2noc(-c3nnn(Cc4nc(-c5ccccc5)oc4C)c3C)n2)cc1C, which max activity is on record?
**A.** 6.16%

**Q.** Which max activity does the source give for O=C(Cc1cccs1)N1CCC2(CC1)Nc1cc(F)ccc1-n1cccc12 here?
**A.** 7.4% [at 2.6 µM]

**Q.** With Cc1cccc(S(=O)(=O)N2CCC(C(=O)NCCc3csc(C)n3)CC2)c1 as the compound, how does the max activity read?
**A.** -8.91%

**Q.** With COc1ccccc1-c1nc(Cn2nnc(-c3nc(-c4cccc(OC)c4OC)no3)c2C)c(C)o1 as the compound, how does the max activity read?
**A.** -11.2%

**Q.** With Cc1ccc(-c2noc(-c3nnn(Cc4nc(-c5ccccc5)oc4C)c3C)n2)cc1 as the compound, how does the max activity read?
**A.** 8.04%

**Q.** Which max activity does the source give for O=C(Nc1ccc(-c2nc(-c3ccccc3)co2)cc1)Nc1ccc(F)c(Cl)c1 here?
**A.** 15.9%

**Q.** For CC(C)CNC(=O)C1Cn2ccnc2C2(CCN(c3ncccn3)CC2)O1 (stereo unspecified), which max activity is on record?
**A.** 47.8%

**Q.** With Cc1cccc(-c2nc(Cn3nnc(-c4nc(-c5cccc(Br)c5)no4)c3C)c(C)o2)c1 as the compound, how does the max activity read?
**A.** 7% [at 0.68 µM]

**Q.** Which max activity does the source give for CC(C)c1ccc(S(=O)(=O)N2CCC3(CC2)NCCN=C3NCc2ccc(F)cc2)cc1 here?
**A.** -13.4% [at 10 µM]

**Q.** With COCCNC1=NCCNC12CCN(S(=O)(=O)c1ccc(C(C)C)cc1)CC2 as the compound, how does the max activity read?
**A.** -6.8% [at 1.35 µM]

**Q.** With COc1ccccc1CCC(=O)Nc1ccc2c(c1)CCC(=O)N2C as the compound, how does the max activity read?
**A.** -10.7% [at 0.16 µM]

**Q.** For O=C1CCc2cc(NC(=O)c3cncc(Br)c3)ccc2N1, which max activity is on record?
**A.** 4.53% [at 0.68 µM]

**Q.** For Cc1cccc(NC(=O)Nc2ccc(-c3nc(-c4cc(C)ccc4C)co3)cc2)c1, which max activity is on record?
**A.** 6.67%

**Q.** Which max activity does the source give for CC(C)CC#Cc1ccc([C@@H]2[C@H]3CN(C(=O)Nc4cc(F)ccc4F)CC(=O)N3[C@H]2CO)cc1 here?
**A.** 2.95% [at 0.16 µM]

**Q.** Which max activity does the source give for Cc1oc(-c2ccccc2)nc1Cn1nnc(-c2nc(-c3cccc(C(F)(F)F)c3)no2)c1C here?
**A.** -10.4% [at 0.35 µM]
